The source of these data is PubChem BioAssay (EPA / NIEHS).

Calls of active or inactive are those of the source. The calls were made as follows: active = hit-call score of the fitted dose curve at least 0.9, where 1 is the maximum; inactive = score below 0.9.

Read-out in this assay: Nuclear factor NF-kappa-B p105 subunit (Homo sapiens) (UniProt P19838)
Description: LTEA_HepaRG_NFKB1: Life Technologies and Expression Analysis (LTEA) Assay for Nuclear Factor Kappa B Subunit 1 (NFKB1) using HepaRG (AID 2283521).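 Also: differentiated human HepaRG liver cells in serum-free induction medium; TaqMan qRT-PCR transcript normalised to ACTB GAPDH and POLR2A housekeeping genes.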 The following applies: mRNA level, 48 h; actives raise or lower the signal. The method in brief: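 NFKB1 transcript was measured by TaqMan qRT-PCR on Fluidigm arrays, normalised to three housekeeping genes and fitted in both directions against 0.5% DMSO. HepaRG cells were dosed in duplicate for 48 h in serum-free induction medium, eight half-log steps from 100 uM.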

Chain of Nuclear factor NF-kappa-B p105 subunit (Homo sapiens) (P19838 whole entry, looked up): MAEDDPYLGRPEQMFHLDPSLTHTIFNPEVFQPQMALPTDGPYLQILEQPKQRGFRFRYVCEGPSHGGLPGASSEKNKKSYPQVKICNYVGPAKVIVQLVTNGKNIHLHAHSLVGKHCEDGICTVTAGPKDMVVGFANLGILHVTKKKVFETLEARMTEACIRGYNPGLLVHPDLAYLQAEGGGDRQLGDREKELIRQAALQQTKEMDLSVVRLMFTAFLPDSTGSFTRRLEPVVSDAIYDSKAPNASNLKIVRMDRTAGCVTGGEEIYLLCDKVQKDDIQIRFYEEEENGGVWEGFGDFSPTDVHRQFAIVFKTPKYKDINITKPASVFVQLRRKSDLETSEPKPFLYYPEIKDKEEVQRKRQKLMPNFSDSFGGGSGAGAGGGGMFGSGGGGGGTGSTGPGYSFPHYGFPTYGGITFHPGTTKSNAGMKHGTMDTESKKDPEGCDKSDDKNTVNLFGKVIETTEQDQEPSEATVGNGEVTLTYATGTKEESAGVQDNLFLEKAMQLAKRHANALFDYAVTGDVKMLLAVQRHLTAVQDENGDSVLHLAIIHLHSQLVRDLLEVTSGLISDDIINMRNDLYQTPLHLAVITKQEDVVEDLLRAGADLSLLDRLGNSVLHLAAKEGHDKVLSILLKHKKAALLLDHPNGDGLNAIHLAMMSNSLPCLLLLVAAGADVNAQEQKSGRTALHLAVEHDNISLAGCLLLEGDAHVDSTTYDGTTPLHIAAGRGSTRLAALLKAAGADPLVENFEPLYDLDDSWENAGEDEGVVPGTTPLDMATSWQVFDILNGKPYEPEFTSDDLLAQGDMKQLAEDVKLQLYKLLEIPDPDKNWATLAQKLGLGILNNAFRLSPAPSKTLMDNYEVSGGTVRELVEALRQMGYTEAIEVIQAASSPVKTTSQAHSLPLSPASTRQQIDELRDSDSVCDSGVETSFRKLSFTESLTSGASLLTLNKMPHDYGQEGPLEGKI

`C1CNCCN1`: the call was inactive.

With `Nc1ccc(C(=O)O)cc1`, the result was inactive.
